GPR151 activ: human GPR151 activation. Q8TDV0. PathHunter beta-arrestin GPR151 cells, luminescence. activation, % at 11.2 µM. actives 1% (n = 650,000). AID 1508602; in the data active means activation above about 4.9%;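 further: 0% = median of compound wells and 100% = cells with positive control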
FBW7 activator: human FBW7 E3 ligase activation, primary screen; normalized activity (activation), % at 26.1 µM; AlphaScreen FBW7–phospho-cyclin E peptide binding, activator screen; Q969H0; actives 0.13% (n = 650,000); in the data active means normalized activity above about 1.9%;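 further: purified mutant Fbw7 with reduced substrate affinity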
MITF inh: blocks human microphthalmia-associated transcription factor; O75030; AlphaScreen MITF homodimerization, bead proximity signal; inhibition, % at 2.6 µM; actives 0.91% (n = 650,000); in the data active means inhibition above about 50%;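 further: 0% = vehicle wells with protein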
TEAD-YAP block: TEAD-YAP interaction inhibition; HEK-TIYL cells, TEAD-Gal4/YAP UAS-luciferase luminescence; inhibition, % at 9.12 µM; actives 1.4% (n = 640,000); AID 1259422; in the data active means inhibition above about 32%;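 further: 0% = median of test compound wells and 100% = reference inhibitor wells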
GPR151 conf act: confirmation of human GPR151 activators. activation, % at 11.2 µM. GPR151 PathHunter beta-arrestin cells, luminescence, 90 min; % of EA-reagent control over plate median. shares compounds with GPR151 activ. 6,700 tested, under 10 active;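 active means mean percent activation across replicates above the confirmation screen cutoff of 4.91%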
GPR119 counter: GPR119 activation, counter-screen for GPR151 activators; activation, % at 11.2 µM; shares compounds with GPR151 activ; GPR119 PathHunter beta-arrestin cells, luminescence, 90 min; 0 = compound-well median, 100 = enzyme-acceptor control; AID 1508611; actives 0.3% (n = 6,700);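 active means mean percent activation in the counterscreen above 29.09%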;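 further: counterscreen on off-target GPR119 to flag nonselective hits from the GPR151 activator screen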
Target sequence (Q8TDV5 whole entry, looked up): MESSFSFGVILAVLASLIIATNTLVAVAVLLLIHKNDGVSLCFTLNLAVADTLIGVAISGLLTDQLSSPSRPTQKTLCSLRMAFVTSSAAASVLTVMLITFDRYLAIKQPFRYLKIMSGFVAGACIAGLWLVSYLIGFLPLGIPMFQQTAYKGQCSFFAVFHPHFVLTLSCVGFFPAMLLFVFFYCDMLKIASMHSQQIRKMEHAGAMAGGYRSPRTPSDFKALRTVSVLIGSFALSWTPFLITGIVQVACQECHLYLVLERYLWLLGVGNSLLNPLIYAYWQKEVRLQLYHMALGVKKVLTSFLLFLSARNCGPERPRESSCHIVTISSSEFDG
Active calls of the source: *; ! = a repeat was not active. A selection: hits, their analogues and other compounds. The true share with any hit is near 3.5%.

Results for Cc1nc(Nc2ccc(N(C)C)cc2)nc(Nc2ccc(N(C)C)cc2)c1[N+](=O)[O-] ?
GPR151 activ: 10*; FBW7 activator: 0; MITF inh: 2; TEAD-YAP block: -11; GPR151 conf act: 1; GPR119 counter: 9

Results for O=C(/C=C/c1ccc2c(c1)OCO2)Nc1ccc(S(=O)(=O)N2CCCC2)cc1 ?
GPR151 activ: 2; FBW7 activator: 0; MITF inh: -5; TEAD-YAP block: 23

Results for Cc1cccc(-n2c(NN)nc3ccccc3c2=O)c1C ?
GPR151 activ: -1; FBW7 activator: 0; MITF inh: 2; TEAD-YAP block: 9

What do the screens show for `Cc1c(C)n2c3c(=O)n(CCc4ccccc4)c(=O)n(C)c3nc2n1CCOCCO`?
GPR151 activ: -1; FBW7 activator: 0; MITF inh: 10; TEAD-YAP block: 5

How did Oc1c(C(Nc2nccs2)c2ccco2)ccc2cccnc12 (centres undefined) do in these assays?
GPR151 activ: 1; FBW7 activator: 0; MITF inh: 20; TEAD-YAP block: 6

Results for CCCCCCc1cc(O)c2c(C)cc(=O)oc2c1 ?
GPR151 activ: 7.0*; FBW7 activator: 0; MITF inh: -4; TEAD-YAP block: -1; GPR151 conf act: 0; GPR119 counter: 12

Results for CCOC(=O)CN1C(=O)COc2ccc(Cl)cc21 ?
GPR151 activ: 5.6*; FBW7 activator: 0; MITF inh: -4; TEAD-YAP block: 0; GPR151 conf act: 0; GPR119 counter: -6

Results for O=C(O)C1C(C(=O)Nc2ccccc2)C2C=CC1C21CC1 (centres undefined) ?
GPR151 activ: 7.5*; FBW7 activator: 0; MITF inh: 6; TEAD-YAP block: 3; GPR151 conf act: 1; GPR119 counter: 16

Results for CCCOC(=O)c1c(NC(=O)OC)sc2c1CCC(C)C2 (centres undefined) ?
GPR151 activ: 6.0*; FBW7 activator: 1; MITF inh: 13; TEAD-YAP block: -4; GPR151 conf act: -1; GPR119 counter: -8

How did O=C(/C=C/c1ccccc1)NCCOC(=O)Nc1ccccc1 do in these assays?
GPR151 activ: 9.8*; FBW7 activator: 1; MITF inh: 11; TEAD-YAP block: -1; GPR151 conf act: 1; GPR119 counter: 5

Results for COc1ccc(Cn2nnnc2CN(CCCO)Cc2cc3cc(C)ccc3[nH]c2=O)cc1 ?
GPR151 activ: 6.7*; FBW7 activator: 0; MITF inh: 13; TEAD-YAP block: 7; GPR151 conf act: -1; GPR119 counter: -14

What do the screens show for `Cc1cc(C(=O)NCc2cccnc2)c2c(C)nn(-c3ccccc3Cl)c2n1`?
GPR151 activ: -1; FBW7 activator: 0; MITF inh: -2; TEAD-YAP block: -3

How did CC1CC(C)CN(C(=O)c2c[nH]c3ccc(S(=O)(=O)N(C)CCC#N)cc3c2=O)C1 (centres undefined) do in these assays?
GPR151 activ: 0; FBW7 activator: 0; MITF inh: 0; TEAD-YAP block: -1

How did O=C(Nc1nccs1)c1ncoc1-c1cccs1 do in these assays?
GPR151 activ: 8.7*; FBW7 activator: 0; MITF inh: -14; TEAD-YAP block: 5; GPR151 conf act: 0; GPR119 counter: 4

Results for Cc1ccc(C(=O)COC(=O)CN2C(=O)C3C4C=CC(C4)C3C2=O)cc1[N+](=O)[O-] (centres undefined) ?
GPR151 activ: 13*; FBW7 activator: 0; MITF inh: 1; TEAD-YAP block: 3; GPR151 conf act: 0; GPR119 counter: 10

How did CC(=O)c1cccc(-c2cc(NCCOc3ccccc3)nc(N)n2)c1 do in these assays?
GPR151 activ: -1; FBW7 activator: 0; MITF inh: 8; TEAD-YAP block: -20

Results for COC(=O)CSc1nc2ccccc2n1CC(=O)N1c2ccccc2CC1C (centres undefined) ?
GPR151 activ: -1; FBW7 activator: 0; MITF inh: 18; TEAD-YAP block: 3

How did O=C1OC(c2ccccc2Cl)=N/C1=C\c1ccc(Cl)cc1Cl do in these assays?
GPR151 activ: -1; FBW7 activator: 0; MITF inh: -4; TEAD-YAP block: -13

Results for O=S(=O)(c1cccc2cnccc12)N1CCCNCC1 ?
GPR151 activ: 9.3*!; FBW7 activator: 0; MITF inh: 0; TEAD-YAP block: 14; GPR151 conf act: 1; GPR119 counter: -2

Results for COc1cccc(C2(CC(=O)N(C)CC3COCCO3)CC(=O)N(C3CCCC3)C2=O)c1 (centres undefined) ?
GPR151 activ: -1; FBW7 activator: 0; MITF inh: -1; TEAD-YAP block: -6

What do the screens show for `O=c1c(O)c(-c2ccccc2)oc2cc(O)cc(O)c12`?
GPR151 activ: -1; FBW7 activator: 0; MITF inh: -19; TEAD-YAP block: -21

What do the screens show for `CCNc1nc(NC(C)(C)C)nc(Oc2ccc(=O)[nH]n2)n1`?
GPR151 activ: 5.1*; FBW7 activator: 0; MITF inh: -7; TEAD-YAP block: 9; GPR151 conf act: 0; GPR119 counter: -4

Results for C=CCn1c(=O)c2c(nc3n(-c4cccc(Cl)c4)c(C)c(C)n23)n(C)c1=O ?
GPR151 activ: 6.3*; FBW7 activator: 0; MITF inh: -1; TEAD-YAP block: -5; GPR151 conf act: -1; GPR119 counter: -3

What do the screens show for `O=S1(=O)c2cccc3cccc(c23)N1Cc1cccc(Br)c1`?
GPR151 activ: -1; FBW7 activator: 0; MITF inh: -6; TEAD-YAP block: -8

What do the screens show for `O=C(c1ccc2c(c1)C(=O)N(c1ccccn1)C2=O)N1CCN(c2ccccc2Cl)CC1`?
GPR151 activ: -1; FBW7 activator: 1; MITF inh: 15; TEAD-YAP block: -7

How did C/C(CCC(=O)OC[C@H]1O[C@H](C#Cc2ccccc2)C=C[C@@H]1Oc1ccc(C)cc1)=N\O[C@H](C)CN1CCCc2nc(C)c(C)cc21 do in these assays?
GPR151 activ: 7.0*; FBW7 activator: 0; MITF inh: 11; GPR151 conf act: 0; GPR119 counter: -5

What do the screens show for `O=C(CN1C(C(=O)c2ccccc2)=C(N2CCOCC2)c2ccccc2S1(=O)=O)c1ccc([N+](=O)[O-])cc1`?
GPR151 activ: 0; FBW7 activator: 0; MITF inh: -12; TEAD-YAP block: 7

How did O=C(NC1Cc2ccccc2C1)c1ccc(OC2CCN(C(=O)C3CC3)CC2)cc1 do in these assays?
GPR151 activ: 8.1*; FBW7 activator: 0; MITF inh: 6; TEAD-YAP block: 4; GPR151 conf act: -1; GPR119 counter: -15

Results for CCOc1ccc(S(=O)(=O)n2cnc3ccccc32)cc1C ?
GPR151 activ: 0; FBW7 activator: 0; MITF inh: 9; TEAD-YAP block: 1
